# Assay outcomes deposited in PubChem BioAssay by several laboratories.
# CYP2C9 activ = activators of human CYP2C9 | 96,000 tested, 1.4% active | AID 1024 | P11712 | recombinant CYP2C9, luciferin-H conversion, luminescence; hits give high values; factor 1 = untreated enzyme, 0 = blocked | activation factor at 5 µM;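 active = activation factor of 2 or more for CYP2C9 at a 5 µM dose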
# Target sequence (P11712 whole entry, looked up): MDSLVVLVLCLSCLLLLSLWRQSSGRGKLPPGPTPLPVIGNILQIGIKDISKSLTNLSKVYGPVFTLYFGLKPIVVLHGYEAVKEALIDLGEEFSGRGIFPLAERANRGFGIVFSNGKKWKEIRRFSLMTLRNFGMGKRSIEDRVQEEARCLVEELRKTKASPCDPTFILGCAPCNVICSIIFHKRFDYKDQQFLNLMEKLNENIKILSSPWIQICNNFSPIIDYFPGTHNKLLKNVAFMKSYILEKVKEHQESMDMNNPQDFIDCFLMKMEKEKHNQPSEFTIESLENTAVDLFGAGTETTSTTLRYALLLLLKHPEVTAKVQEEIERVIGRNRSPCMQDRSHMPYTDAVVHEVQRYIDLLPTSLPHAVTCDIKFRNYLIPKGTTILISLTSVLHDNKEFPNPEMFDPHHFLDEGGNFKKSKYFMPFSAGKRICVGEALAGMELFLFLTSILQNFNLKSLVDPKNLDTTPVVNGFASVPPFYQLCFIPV
# Cav3 T inh = blocks human Cav3.2 T-type calcium channel. Cav3.2-expressing cells, Fluo-4 calcium fluorescence FDSS; hits give low values. 100,000 tested, 4% active. B-score at 10 µM. AID 449739. O95180;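 active = single-dose well whose peak fluorescence ratio is a statistical outlier from its plate by either plate-standardised score or position-corrected B-score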
# CYP2C9 inhib = human CYP2C9 inhibition; P11712; inhibition, % at 5 µM; 96,000 tested, 20% active; CYP2C9 Supersomes, luciferin-H conversion, luminescence;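 active = blocking of liver enzyme CYP2C9 beyond about 50% at 5 µM, limit read from the data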
# CYP2C19 inhib = human CYP2C19 inhibition. P33261. CYP2C19 Supersomes, luciferin-H EGE luminescence, 30 min. inhibition, % at 5 µM. 96,000 tested, 21% active. AID 778;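 active = CYP2C19 inhibition above a set limit at 5 µM in the primary screen, cut at about 50% in these data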
# CYP2C19 act = cytochrome P450 2C19 (human) activation; P33261; recombinant CYP2C19, luciferin-H EGE luminescence; hits give high values; 0 = fully inhibited enzyme, 1 = untreated enzyme; activation factor at 5 µM; 96,000 tested, under 10 active; AID 1025;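 active = activation factor of at least 2 at 5 µM in the primary screen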
# Numbers stand for hits; – = inactive; · = not tested or not shown. Hits are enriched below; roughly 27% of the tested compounds scored in any of these assays.
SMILES,CYP2C9 activ,Cav3 T inh,CYP2C9 inhib,CYP2C19 inhib,CYP2C19 act
Cc1ccnc(NC(=O)CCC(=O)N(CC(=O)NC(C)(C)C)C2CCCC2)c1,–,–,–,–,–
COc1ccc(-c2cc(C(F)(F)F)n3nc(C(=O)NCc4ccco4)c(Cl)c3n2)cc1,–,–,–,–,–
O=C(CSc1nnc(CNc2ccc(F)cc2)o1)N1c2ccccc2Sc2ccccc21,–,-5.5,53,–,–
CCN(CC)c1ccc(C2C(C(=O)OCCOC(C)C)=C(C)NC3=C2C(=O)CCC3)cc1 (stereo unspecified),–,–,–,–,–
Cc1cc(NC(=O)CCn2c(=O)sc3ccccc32)no1,·,–,·,·,·
Cn1c(=O)c2c(nc(CN3CCN(Cc4ccccc4)CC3)n2Cc2ccccc2)n(C)c1=O,–,–,–,–,–
Cc1cc(C=C2C(=O)c3ccccc3C2=O)c(C)n1-c1ccccc1,–,–,–,–,–
CCOC(=O)c1ccc(COC(=O)CNC(=O)CNC(=O)c2ccc(OC)cc2)o1,–,–,–,–,–
CCOC(=O)CN(C(=O)CSc1nnc(-c2cccc(OC)c2)o1)c1ccc(F)cc1,–,–,92,85,–
COc1ccc(C(=O)Cn2c(NCCO)nc3ccccc32)cc1OC,·,–,·,·,·
CCC(=O)Nc1nc2ccccc2n1Cc1ccc(C)cc1,–,–,–,81,–
O=C(Nc1cccc(F)c1)NC1(C(=O)N2CCN3CCCC3C2)CCCCC1 (stereo unspecified),·,–,·,·,·
O=S(=O)(N/N=C\C=C\c1ccccc1)c1ccc(Br)cc1,–,·,97.4,–,–
Cc1cc(N2CCN(c3ccccc3)CC2)nc(N)n1,·,–,·,·,·
CC1CCN(CCCn2c(=S)[nH]c3ccc(N4CCOCC4)cc3c2=O)CC1,–,-4.66,–,–,–
O=C(Nc1ccc(N2CCN(C(=O)c3ccccc3)CC2)cc1)c1ccc(Br)o1,–,–,–,–,–
OCC#CCSc1nnc(-c2ccccc2Br)o1,–,–,–,–,–
CCOC(=O)c1c(C(C)(C)C)oc2ccc(O)cc12,–,–,–,–,–
CC(O)CSc1nc2c(c(=O)n(C)c(=O)n2C)n1CCCc1ccccc1 (stereo unspecified),·,–,·,·,·
O=C(NCc1ccncc1)c1nnc(Cc2c(F)cccc2Cl)o1,–,–,83.0,80.5,–
C=CCn1c(Cc2nc3ccc(Cl)cc3[nH]2)n[nH]c1=S,–,–,–,98,–
CC(C)c1nnc(NC(=O)c2c(O)c3cccc4c3n(c2=O)CCC4)s1,–,–,63,–,–
CC(=O)N1CCN(c2nc(CC(C)C)c3c(c2C#N)CCC3)CC1,–,–,73,73,–
Cc1c(C(=O)O)sc2nc3n(c(=O)c12)CCCCC3,–,–,–,–,–
O=C(NCC(F)(F)F)Nc1cccnc1,·,–,·,·,·
SMILES,CYP2C9 activ,Cav3 T inh,CYP2C9 inhib,CYP2C19 inhib,CYP2C19 act
Cc1ccsc1/C=C1\CCc2ccccc2C1=O,–,–,87.4,92.9,–
CCCc1[nH]nc2c1C(c1cc(OC)ccc1F)C(C#N)=C(N)O2 (stereo unspecified),–,–,88.5,81.0,–
O=C(c1ccc(Br)o1)N1CCN(c2ccc3nnc(-c4ccccc4)n3n2)CC1,–,3.6,88,79,–
Cc1cc(C)n2nc(SCc3nnc(SCc4ccccc4C)s3)nc2n1,–,–,–,77,–
CC1=C(CC/C(C)=N/NC(N)=S)C(C)(C)CCC1,·,–,·,·,·
COc1ccc(NC2=NCC(=O)N2c2ccccc2F)cc1,–,–,–,–,–
CCn1c(SCC(=O)Nc2cc(F)ccc2C)nnc1-c1ccccc1O,–,–,80.7,94.6,–
COc1ccc(-c2noc(C3CCCN(C(=O)c4cccs4)C3)n2)cc1 (stereo unspecified),–,–,89.0,85.1,–
CCOC(=O)Cn1c(=NC(=O)CSC(C)=O)sc2cc(OC)ccc21,–,-10.1,–,–,–
Cc1cc(C(=O)NCc2cccs2)n(-c2ccccc2)n1,–,–,59.3,–,–
CN1C(=O)C2ON(c3ccccc3)C(c3cccs3)C2C1=O (stereo unspecified),–,–,–,59,–
CCN=c1scc(-c2ccco2)n1/N=C/c1ccc(O)cc1,–,–,–,–,–
O=C1COc2ccc(-c3csc(=Nc4ccc(OC(F)F)cc4)n3CC3CCCO3)cc2N1 (stereo unspecified),–,–,–,–,–
CCn1c(SCC(=O)Nc2cc(C)ccc2C)nc2c(c1=O)SC(C)C2 (stereo unspecified),–,–,76,–,–
O=S(=O)(/C=C/c1ccccc1)N1CCN(c2ccc(F)cc2)CC1,–,–,–,–,–
Cc1ccc(Cc2c(C)nc3nc(SCC(=O)NCc4ccco4)nn3c2C)cc1,–,–,56,–,–
